These results are taken from PubChem BioAssay (NCATS).

Results filed as inconclusive are left out. Active and inactive are the calls of the source. The call rests on the fitted dose curve; in most records, active means well fitted inhibition curve with a large enough effect; inconclusive means small, poorly fitted or top-dose-only effect; inactive means no such curve, though single readings can be large or run the other way.
Potency means the concentration at half of the fitted maximal effect.

This experiment in a line: BET inhibitor-based combinations targeting novel dependencies in MECOM-rearranged (r) AML: MV-4-11 cell line (AID 2202233). Further: nearly all actives have a fitted effect of over 45% in size.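 On viability, % of control: plate controls were DMSO for no effect and blank wells for full effect.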 The note with it: MV-4-11 AML viability, CellTiter-Glo luminescence, 48 h; series mostly up to 46 µM. The text has this: Ecotropic viral insertion site 1 (EVI1) is located on chromosome 3q26.2 as part of the MECOM (MDS and EVI1 complex) locus. Under normal hematopoiesis, EVI1 is a regulator of hematopoietic stem cell maintenance and self-renewal and EVI1 levels decrease as the cells differentiate. In approximately 5-10% of de novo acute myeloid leukemia (AML) EVI1 is aberrantly expressed, including Chromosomal inv(3)(q21;q26.2) or t(3;3)(q21;q26.2) alterations (MECOM-r) that account for about 50% of AML with EVI1 overexpression 31. AMLs with high levels of EVI1 have a poor prognosis and an overall survival time averaging between 10-14 months. EVI1 overexpression confers resistance in leukemia cells, highlighting the need to develop new targeted therapies for EVI1 overexpressing AMLs. Here, we performed an unbiased chemical drug screening by evaluating the single agent activity of a collection of 2,480 oncology-focused, approved and investigational drugs (NCATS Mechanism Interrogation Plates, MIPE v5.0) against a panel of seven AML cell lines. These included four MECOM-r cell-lines (AML-191, AML-194, UCSD-AML1 and HNT-34) and three non-MECOM-r AMLs (MV4-11, OCI-AML3 and SET-2). Exploiting the mechanistic redundancy built in the library, we identified target-level sensitivities in MECOM-r AML cells and relative activity as compared to other AML subtypes.
A collection of 2480 mechanistically annotated dugs (MIPE v5.0) was used to screen four 3q26.2 rearranged AML cell lines and three non-3q26.2 rearranged AML cell lines. This library purposely exploits redundancy by including multiple inhibitors of key onco-targets, while simultaneously encompassing mechanistic diversity, targeting more than 800 distinct mechanisms of action. Briefly, cells were seeded in 5 uL of growth media using a Multidrop Combi dispenser into 1536 well white polystyrene tissue culture treated plates (Corning) at a density of 500cells/well. For each cell-line, for each of the 2480 drugs in MIPE v5.0 library, an 11-point dose curve was generated via a 1536 pin-tool. Plates were incubated for 48 hr at standard incubator conditions, covered by a stainless steel gasketed lid to prevent evaporation. Cell viability was determined by luminescence based, Cell Titer Glo assay (Promega). In detail, 3 uL of Cell Titer Glo were added to each well and plates were incubated at room temperature for 15 min with a stainless-steel lid in place. Luminescence readings were taken using a Viewlux (PerkinElmer) with a 2 s exposure time per plate. Compound dose-response curves were normalized to DMSO and empty well controls on each plate. Quantitative drug activity data from dose-response curves was determined utilizing area Under the Curve (AUC) and Z-transformed AUC (Z-AUC, a mean-centering transformation applied to each individual cell-line screened).
On the technique in general: In ATP-based viability assays light output follows the ATP content of the culture.
For `c1ccc(-c2oc3ncnc(NC[C@@H]4CCCO4)c3c2-c2ccccc2)cc1`, the Potency result was “inactive”.

In the case of `CCC1=C(C)CN(C(=O)NCCc2ccc(S(=O)(=O)NC(=O)NC3CCC(C)CC3)cc2)C1=O` (stereo not given), the Potency result is “inactive”.

In the case of `CC(C)(C)OC(=O)CN(Cc1ccc(Cl)cc1)Cc1ccc([N+](=O)[O-])s1`, the Potency was 18.6 µM (active).

As to `CN(C)C1CCN(C(=O)c2ccc(NC(=O)Nc3ccc(-c4nc(N5CCOCC5)nc(N5CCOCC5)n4)cc3)cc2)CC1`, the Potency was 0.118 µM (active).

`NS(=O)(=O)c1cc(Cl)c(Cl)c(S(N)(=O)=O)c1`: the Potency entry is “inactive”.

As to `Clc1cccc(-n2nnnc2NCc2ccccc2Oc2ccccn2)c1Cl`, the Potency result is “inactive”.

Turning to `CC(=O)OCC(CCn1cnc2cnc(N)nc21)COC(C)=O`, the Potency result is “inactive”.

Regarding `CCCCNc1ncc(-c2ccc(CN3CCOCC3)cn2)c(NC2CCC(O)CC2)n1` (stereo not given), the Potency was 0.144 µM (active).

In the case of `Nc1nc(=O)n([C@H]2C[C@H](O)[C@@H](CO)O2)cc1F`, the Potency was 0.0148 µM (active).

Regarding `NC(=O)c1ncn([C@@H]2O[C@H](CO)[C@@H](O)[C@H]2O)n1`, the Potency was 23.5 µM (active).

With `O=C1CCc2ccc(OCCCCN3CCN(c4cccc(Cl)c4Cl)CC3)cc2N1`, the Potency was 16.6 µM (active).

For `CC1(C)CCC(c2ccc(Cl)cc2)=C(CN2CCN(c3ccc(C(=O)NS(=O)(=O)c4ccc(N[C@H](CCN5CCOCC5)CSc5ccccc5)c(S(=O)(=O)C(F)(F)F)c4)cc3)CC2)C1`, the Potency is 0.332 µM (active).

For `CN[C@@H](C)[C@H]1[C@H](O)C[C@@]2(C)[C@@H]3CC[C@H]4C(C)(C)[C@@H](NC)CC[C@@]45C[C@@]35CC[C@]12C`, the viability, % of control is 115% [at 8.46 µM] (inactive).

Take `CCN(CC)CCCC(C)Nc1ccnc2cc(Cl)ccc12` (stereo not given): the viability, % of control was 101% [at 8.46 µM] (inactive).

`CC(=O)SC[C@@H](C)C(=O)N1CCC[C@H]1C(=O)N[C@@H](Cc1ccccc1)C(=O)O`: the Potency entry is “inactive”.

`OC[C@H]1O[C@@H](Oc2cc(O)cc(/C=C/c3ccc(O)cc3)c2)[C@H](O)[C@@H](O)[C@@H]1O`: the Potency result is “inactive”.

`Cc1cc(Cl)ccc1OCCCC(=O)NO`: the Potency was 18.6 µM (active).

As to `O=c1[nH]cc(F)c(=O)[nH]1`, the Potency was 6.61 µM (active).

As to `C[C@H]1CN(C[C@H](Cc2ccccc2)C(=O)NCC(=O)O)CC[C@@]1(C)c1cccc(O)c1`, the Potency entry was “inactive”.

Consider `COc1cccc2c(NCc3ccccc3)nc(-n3c(N)nc4ccccc43)nc12`, for which the Potency is 7.42 µM (active).

`Cc1c(NC(=O)c2cc3c(s2)CCCC3)cccc1-c1cn(C)c(=O)c(Nc2ccc(C3C(=O)N(C)CCN3C)cc2)n1` (stereo not given): the Potency is 16.6 µM (active).

`CCOC(=O)C1=C(N)Oc2ccc(Br)cc2C1C(C#N)C(=O)OCC` (stereo not given): the Potency entry is “inactive”.

For `CCc1nc(-c2cccc(C)c2)c(-c2ccnc(NC(=O)c3ccccc3)c2)s1`, the Potency is 10.5 µM (active).

Take `CNC(=O)c1nn(C)c2c1C(C)(C)Cc1cnc(Nc3ccc(N4CCN(C)CC4)cc3)nc1-2`: the Potency is 0.132 µM (active).

Consider `COc1c(N2CCNC(C)C2)c(F)cc2c(=O)c(C(=O)O)cn(C3CC3)c12` (stereo not given), for which the Potency entry is “inactive”.

Consider `CCCCC(CC)COC(=O)C(C#N)=C(c1ccccc1)c1ccccc1` (stereo not given), for which the Potency result is “inactive”.

For `Cc1nc2c(-c3cnc(N)nc3)nc(N3CCOCC3)nc2n1C(C)C`, the Potency is 0.296 µM (active).

In the case of `CC(C)Oc1ccc2c(=O)c(-c3ccccc3)coc2c1`, the Potency result was “inactive”.

Take `Nc1nc2c(ncn2COC(CO)CO)c(=O)[nH]1`: the Potency result was “inactive”.

Take `Oc1ccc(C2CNCCc3c2cc(O)c(O)c3Cl)cc1` (stereo not given): the Potency result is “inactive”.

In the case of `O=C(O)[C@H](CC(=O)N1C[C@H]2CCCC[C@H]2C1)Cc1ccccc1`, the Potency result is “inactive”.

On to `COc1cc(SC)ccc1C(=O)N1CCC(Cc2ccccc2)CC1`, for which the Potency is 20.9 µM (active).

As for `O=C(NOCC1CC1)c1ccc(F)c(F)c1Nc1ccc(I)cc1Cl`, the Potency was 7.42 µM (active).

With `CC1CCN(c2cc(N3CCN(C)CC3)ccc2NC(=O)c2cc(C#N)c[nH]2)CC1`, the Potency was 8.33 µM (active).

On to `CN1c2ccccc2C(=O)N2CCc3c([nH]c4ccccc34)C21` (stereo not given), for which the Potency is 3.32 µM (active).

On to `CCCCc1oc2ccc(NS(C)(=O)=O)cc2c1C(=O)c1ccc(OCCCN(CCCC)CCCC)cc1`, for which the Potency is 10.5 µM (active).

Take `Cc1ccc2nc(NC(=O)CSc3nc4c(c(=O)n3-c3ccccc3)SCC4)sc2c1`: the Potency entry was “inactive”.

On to `c1cc(OCCN2CCCCC2)cc(-c2n[nH]c3ccc(-c4ncn[nH]4)cc23)c1`, for which the Potency was 1.86 µM (active).

Regarding `CC(C)c1c(C(=O)Nc2ccccc2)c(-c2ccccc2)c(-c2ccc(F)cc2)n1CC[C@@H](O)C[C@@H](O)CC(=O)O`, the Potency was 5.74 µM (active).

In the case of `COC(=O)Nc1nc2ccc(C(=O)c3cccs3)cc2[nH]1`, the Potency is 0.118 µM (active).
